From PubChem BioAssay
Rows were chosen to be rich in hits. Some 2.4% of all compounds tested hit in one or more screens of this group.
PABP polyA inh: blocks human PABP binding to poly(A) RNA | P11940 | fluorescence polarization | inhibition, % at 35 µM | 1% of 290,000 active | AID 2014;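 also: calls also rest on retests at 20 µM and on dose response follow-up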
eIF4H FP inh: inhibitors of RNA binding by human eIF4H; inhibition, % at 35 µM; Q15056; eIF4H fluorescence polarization binding assay; 0.94% of 290,000 active; AID 2012;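 also: calls also rest on retests at 20 µM and on dose response follow-up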
PfM18AAP inh: blocks P. falciparum M18 aspartyl aminopeptidase; AID 1822; 1.2% of 290,000 active; recombinant PfM18AAP, H-Glu-NHMec fluorogenic cleavage; inhibition, % at 7.35 µM;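 active = inhibition above the campaign mean inhibition over all tested compounds plus 3 SD, cut at about 28% in these data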;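 also: 0% = plate median of test compound wells and 100% = 2 mM ZnCl2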
PERK inhibitor: human PERK inhibition, primary cell-based screen; Q9NZJ5; AID 1416; CHO PERK-DD fusion, SEAP luminescence translation reporter; 0.17% of 220,000 active; inhibition, % at 5.6 µM;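 active = inhibition above the mean inhibition of all tested compounds plus 3 SD, set separately per screening campaign, cut at about 2.9% in these data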;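 also: PERK kinase domain activated by AP20187 dimerizer at 100 nM; 0% = DMSO with dimerizer and 100% = rapamycin at 8.4 µM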
MLLE-PAM2 inh: inhibitors of microRNA-mediated deadenylation, human PABP1 MLLE binding; 0.36% of 360,000 active; inhibition, % at 20 µM; AID 588489; GST-MLLE / FITC-PAM2 fluorescence polarization; in the data active = inhibition above about 35%, passing the limit was not always enough;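 also: plate controls were DMSO wells with GST-MLLE for no effect and wells lacking GST-MLLE protein for full effect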
eIF4E-4G inh: blocks eIF4E binding to eIF4G | inhibition, % at 21.7 µM | TR-FRET eIF4E-eIF4GI(517-606) binding, 2 h | 0.37% of 220,000 active | AID 782;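 active = inhibition above about 30%, limit read from the data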;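 also: 0% = full FRET control wells and 100% = background wells lacking eIF4GI fragment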
An asterisk follows results filed as active; u = inconclusive; x = no result given. Unless noted, no rule for the calls is given here.

SMILES	PABP polyA inh	eIF4H FP inh	PfM18AAP inh	PERK inhibitor	MLLE-PAM2 inh	eIF4E-4G inh
CCCC(=O)NC1=C(Cl)C(=O)c2ccccc2C1=O	x	x	x	x	41.5*	x
CC1=CC(=O)c2c(O)ccc(O)c2C1=O	111.1*	112.1*	34.7*	1.4	x	63.0*
O=C(O)CSC1CC(=O)N(c2ccc(Cl)c(Cl)c2)C1=O (centres undefined)	6.0	-7.7	-0.4	1.1	41.0*	4.6
CCOc1cc(C(=O)NC(C)c2ccncc2)cc(OCC)c1OCC (centres undefined)	14.3	2.1	-2.5	0.7	-3.8	2.0
COc1ccc(C(C)=O)cc1CN1C(=O)C(C)ON=C1c1cccc(C(F)(F)F)c1 (centres undefined)	x	x	x	x	-5.5	x
CCC(C)(C)n1nnnc1C(C(C)C)N(Cc1ccco1)Cc1cc2cc3c(cc2[nH]c1=O)OCO3 (centres undefined)	59.4*	86.6	23.0	-0.3	35.6	2.8
NC(=O)COC(=O)c1ccc(-c2ccccc2)cc1	-14.5	-4.3	-1.6	0.0	-7.0	3.9
COc1cc(/C=C/C(=O)c2ccc3c(c2)OCO3)cc(Cl)c1O	-20.5	-9.0	31.6*	x	-139.7	x
Nc1ccc(Nc2ccccc2)c(S(=O)(=O)O)c1	69.0*	95.2*	10.8	1.9	-5.8	24.9
CCc1ccccc1NC(=O)CCc1nc(-c2cccs2)no1	-1.7	3.9	4.8	0.8	-0.2	-10.2
Cc1ccc(NC2=Nc3ccccc3N3C2=Nc2c(c(C)nn2-c2ccccc2)C3c2ccc(O)c(O)c2)cc1 (centres undefined)	14.4	24.1	10.9	-0.1	-3.4	6.6
O=C(CN1C(=O)NC2(CCCCC2)C1=O)Oc1ccc2c(C(F)(F)F)cc(=O)oc2c1	x	x	x	x	44.5*	x
O=C(CCC1CCCN(c2ncccn2)C1)NCc1ccccc1F (centres undefined)	-2.6	-2.3	31.6*	0.1	-8.4	-0.7
O=C(O)C/C(=C\c1cc(Cl)c2c(c1)OCO2)c1nc2ccccc2s1	31.6	94.0*	5.7	x	-21.9	x
COc1ccc(-c2nc(-c3ccccc3OC)no2)cc1OC	29.9	-2.7	-5.2	0.0	-10.9	9.7
O=C(COC(=O)c1ccccn1)c1cccc(Br)c1	7.9	4.0	-12.7	x	6.7	x
O=c1[nH][nH]c(-c2ccccc2)c1C=Nc1ccc(Cl)cc1	0.9	1.0	11.9	1.3	11.7	-8.3
COc1cccc(C(=O)NNC2=CC(=O)CC(C)(C)C2)c1	-0.9	3.4	30.9*	0.6	1.1	-7.1
CCC(=O)NCCn1c(C)cc2ccccc21	75.4*	106.3*	7.4	1.9	22.5	1.7
COc1cc(/C=N/Nc2nc(N3CCCC3)nc(N3CCCC3)n2)ccc1O	-5.1	-12.5	-5.0	-1.0	-4.1	8.7
Cc1ccc(-c2cc(C(=O)OC3CCOC3=O)c3ccccc3n2)c(C)c1 (centres undefined)	-17.0	-7.1	-11.8	2.9*	1.5	-3.1
O=C1CC(c2ccccc2)Cc2nc(NC3CC3)ncc21 (centres undefined)	9.5	0.0	-2.0	1.1	-4.4	-2.4
O=Cc1ccccc1-n1cccn1	38.5	-8.6	4.4	-0.4	0.0	-2.3
CC(=O)c1cccc(NC(=O)COC(=O)COc2c(Cl)cc(Cl)c3ccc(C)nc23)c1	-2.2	-6.9	-1.7	1.5	-3.8	-2.3
Cc1nc2ccccc2c(=O)n1/N=C/c1ccc2ccccc2c1O	-6.0	5.9	2.2	0.8	-20.7	10.9
SMILES	PABP polyA inh	eIF4H FP inh	PfM18AAP inh	PERK inhibitor	MLLE-PAM2 inh	eIF4E-4G inh
Cc1nc(N2CCN(c3ccccc3O)CC2)c2c(-c3ccccc3)csc2n1	71.4*	100.4*	14.2	x	-9.9	x
COCCNC(=O)CCn1nc(-c2ccc(C)cc2)ccc1=O	4.5	-7.4	0.6	x	1.3	x
COc1cccc(CN(C)CC(=O)Nc2ccccc2C(=O)NC2CC2)c1	x	x	x	x	88.6*	x
CN1CC=C2C(C#N)=C(N)C(C#N)(C#N)[C@H](c3ccoc3)[C@H]2C1	u	u	20.7	0.4	138.6	-5.4
CCCCCCCn1c(=N)n(CC(O)c2ccco2)c2ccccc21 (centres undefined)	-9.1	-6.8	-3.8	-0.9	-77.9	0.0
NC(=O)N/N=C/c1sc(=O)n(-c2ccccc2)c1Cl	-11.5	10.2	9.3	-0.5	-105.0	-2.6
